High-throughput results (PubChem BioAssay)
hNpr1 antagonist: blocks ANP-stimulated signaling of human Npr1 receptor; Potency, µM (highest dose often 46.3 µM), actives largely listed as inhibitors; HEK293 hNpr1 GloSensor cGMP, ANP-stimulated luminescence; 76,000 compounds, 1.6% hits; calls by dose curve; further: nearly all actives have a fitted effect of over 60% in size
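HEK293 cells stably expressing human Npr1 and cGMP GloSensor pGS-40F, loaded 2 h with 2% GloSensor reagent, given compound 30 min at room temperature. Luminescence read before and 20 min after 0.1 nM hNppA.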
NIH3T3 tox: kills NIH 3T3 cells; NIH 3T3 viability, CellTiter-Glo ATP luminescence, 48-72 h; Potency, µM (doses to about 96.7 µM), hits mostly inhibitors; 94,000 compounds, 4.3% hits; AID 1345082; further: nearly all actives have a fitted effect of over 55% in size
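Viability of NIH 3T3 cells after 48 or 72 hr compound treatment at 37 °C was assessed by CellTiter-Glo, with luminescence imaged following a 10 min room-temperature step.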
HEK293 tox: kills HEK 293 cells | HEK 293 viability, ATP luminescence (CellTiter-Glo), 48-72 h | Potency, µM (series often up to 115 µM), usual class: inhibitors | 94,000 compounds, 6.6% hits; further: nearly all actives have a fitted effect of over 60% in size
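Pintool-delivered compounds were incubated with HEK 293 cells (250 cells/well) at 37 degree Celsius for 48 or 72 hr. ATP-dependent luminescence (CellTiter-Glo) then reported remaining viable cells.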
FLuc inh: Photinus pyralis luciferase inhibition; purified P. pyralis luciferase, luminescence, biochemical; 76,000 compounds, 2.5% hits; AID 1347043; P08659; Potency, µM (series often up to 115 µM), most hits filed as inhibitors; further: nearly all actives have a fitted effect of over 65% in size
Target sequence (P08659 whole entry, looked up): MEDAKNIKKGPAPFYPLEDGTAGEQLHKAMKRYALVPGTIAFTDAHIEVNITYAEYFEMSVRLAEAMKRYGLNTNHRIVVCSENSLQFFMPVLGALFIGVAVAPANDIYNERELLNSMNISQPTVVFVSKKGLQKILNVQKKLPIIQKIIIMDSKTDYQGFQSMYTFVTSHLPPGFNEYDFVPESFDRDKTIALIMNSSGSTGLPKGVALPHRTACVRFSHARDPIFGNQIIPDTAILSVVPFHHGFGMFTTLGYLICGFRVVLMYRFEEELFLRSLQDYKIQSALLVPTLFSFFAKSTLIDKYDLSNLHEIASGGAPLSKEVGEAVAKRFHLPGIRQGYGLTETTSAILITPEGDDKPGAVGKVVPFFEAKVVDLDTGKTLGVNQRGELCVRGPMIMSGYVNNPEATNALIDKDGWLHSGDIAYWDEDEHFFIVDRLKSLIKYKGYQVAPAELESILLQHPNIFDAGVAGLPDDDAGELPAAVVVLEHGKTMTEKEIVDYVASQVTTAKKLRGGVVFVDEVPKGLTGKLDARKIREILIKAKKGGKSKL
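Biochemical qHTS: compound (6-point titration) added to 10uM D-luciferin plus 10uM ATP in Tris acetate pH 7.5 buffer with Mg, Tween-20 and BSA, then purified enzyme at 10nM; light output imaged.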
Of the large screens only hits and unclear results are named; the others gave an inactive call. A selection: hits, their analogues and other compounds. The true share with any hit is near 11%. Unless noted, the call rests on the fitted dose curve; in most records, active means well fitted curve in the direction sought with a large enough effect; inconclusive means small, poorly fitted or top-dose-only effect, or another doubt; inactive means no such curve, though single readings can be large; an effect the other way counts as inactive or inconclusive.

Cc1nc(-c2ccc(F)cc2)cc([C@H]2CN3CC[C@H]2C[C@@H]3CNC(=O)c2ccco2)n1	NIH3T3 tox 100µM, HEK293 tox inconclusive
O=C(Nc1ccccc1)N1C[C@@H]2C[C@H](C1)c1c(-c3cccs3)ccc(=O)n1C2	FLuc inh inconclusive
O=C1Nc2ccccc2C12CCN(Cc1ccc(F)cc1)CC2	HEK293 tox inconclusive (no result: hNpr1 antagonist, FLuc inh)
CCOC(=O)[C@H]1CN(C(=O)c2cc3ccccc3oc2=O)[C@]2(C)C(=O)N(CCO)c3ccccc3[C@H]12	HEK293 tox inconclusive (no result: hNpr1 antagonist, FLuc inh)
C#C[C@H]1CN2CC[C@H]1C[C@@H]2CNC(=O)Nc1ccc(C(C)=O)cc1	NIH3T3 tox inconclusive, HEK293 tox inconclusive
CN(C[C@H]1CN2CC[C@H]1C[C@@H]2CNC(=S)NCc1ccco1)c1ccccc1	NIH3T3 tox 28µM, HEK293 tox 40µM
COc1cc(OC(F)(F)F)ccc1C(=O)N1CCC(C(=O)O)(c2ccccc2)CC1	none (no result: hNpr1 antagonist, FLuc inh)
COc1cc2c(cc1OC1CCCC1)NC(=O)C21CCN(C(=O)c2cccc(C#N)c2)CC1	NIH3T3 tox 22µM, HEK293 tox inconclusive
O=C(NC[C@H]1C[C@@H]2CCN1C[C@@H]2CN1CCC(Cc2ccccc2)CC1)c1ccc(C(F)(F)F)cc1	NIH3T3 tox inconclusive, HEK293 tox 79µM
O=C1Nc2ccccc2CC12CCN2Cc1ccccn1 (stereo not given)	none
CC(C)CCN1C[C@@H]2C(=O)N(C)C(=O)[C@@H]2C1	none
CCC(CC)c1cc([C@H]2CN3CC[C@H]2C[C@@H]3CNC(=O)COC)nc(-c2ccncc2)n1	NIH3T3 tox inconclusive
COc1cc2c(cc1OCc1ccccc1)NC(=O)C21CCN(C(=O)c2cccnc2)CC1	hNpr1 antagonist inconclusive, NIH3T3 tox inconclusive, HEK293 tox 50.1µM
COc1cc2c(cc1OCC1CC1)NC(=O)C21CCN(c2ncc(C(C)C)cn2)CC1	NIH3T3 tox 79µM, HEK293 tox 100µM
C=C[C@H]1CN2CC[C@H]1C[C@@H]2CNC(=O)Nc1ccc(Br)cc1	NIH3T3 tox inconclusive, HEK293 tox 56µM
CN1CCNc2cc(Nc3ccncc3)ncc2C1	NIH3T3 tox inconclusive, HEK293 tox inconclusive
C#C[C@H]1CN2CC[C@H]1C[C@@H]2CNC(=O)Nc1ccc(Oc2ccccc2)cc1	NIH3T3 tox 40µM, HEK293 tox 40µM
C#C[C@H]1CN2CC[C@H]1C[C@@H]2CNCc1cccc(Cl)c1	NIH3T3 tox inconclusive, HEK293 tox 126µM
C=C[C@H]1CN2CC[C@H]1C[C@@H]2CNC(=O)Nc1ccc(Oc2ccccc2)cc1	NIH3T3 tox inconclusive, HEK293 tox 100µM
CCC(CC)c1cc([C@H]2CN3CC[C@H]2C[C@@H]3CNC(=O)Nc2ccc(OC)cc2)nc(-c2ccncc2)n1	NIH3T3 tox inconclusive, HEK293 tox 32µM
COc1cc2c(cc1OC1CCCC1)NC(=O)C21CCN(Cc2ccncc2)CC1	NIH3T3 tox inconclusive, HEK293 tox inconclusive
Cc1nc(-c2ccccc2)cc([C@H]2CN3CC[C@H]2C[C@@H]3CNC(=O)N2CCOCC2)n1	NIH3T3 tox 89µM, HEK293 tox inconclusive
C=C[C@H]1CN2CC[C@H]1C[C@@H]2CNC(=O)c1cc(OC)c(OC)c(OC)c1	NIH3T3 tox 45µM, HEK293 tox inconclusive
O=C(NCc1ccc(F)cc1)[C@H]1CN2CCC1C[C@@H]2Cn1cc(CSc2ccccc2)nn1 (stereo not given in full)	NIH3T3 tox inconclusive, HEK293 tox inconclusive
O=C1NC2(CN(Cc3cccnc3)C2)Oc2ccccc21	hNpr1 antagonist inconclusive
C#C[C@H]1CN2CC[C@H]1C[C@@H]2CNC(=O)c1ccc2ccccc2c1	NIH3T3 tox inconclusive, HEK293 tox inconclusive
O=C(NC[C@H]1C[C@@H]2CCN1C[C@@H]2CN1CCC(Cc2ccccc2)CC1)c1ccccc1	NIH3T3 tox 25µM, HEK293 tox 25µM
COc1ccc(CC(=O)N2CCN(CCCn3nc4n(c3=O)CCCC4)CC2)cc1	none (no result: hNpr1 antagonist, FLuc inh)
COC[C@H]1C[C@@H](NC2CCN(C)CC2)[C@H](O)[C@@H]1O	none
CCC(CC)c1cc([C@H]2CN3CC[C@H]2C[C@@H]3CNS(C)(=O)=O)nc(-c2ccncc2)n1	none
O=C(NCc1ccccc1)[C@H]1CN2CC[C@H]1C[C@@H]2Cn1cc(-c2ccccn2)nn1	none
CC[C@H]1CN2CC[C@H]1C[C@@H]2CNC(=O)c1ccc(-c2ccccc2)cc1	NIH3T3 tox inconclusive, HEK293 tox 89µM
CCc1cnc(N2CCC3(CC2)C(=O)Nc2cc(OCC4CC4)c(OC)cc23)nc1	NIH3T3 tox 100µM, HEK293 tox 112µM
CCC(CC)c1cc([C@H]2CN3CC[C@H]2C[C@@H]3CNC(=O)Nc2ccc(C(C)=O)cc2)nc(-c2ccncc2)n1	NIH3T3 tox 18µM, HEK293 tox 25µM
CNc1ncc(C(=O)N2C[C@H]3COc4ccccc4C[C@@]3(C(=O)O)C2)cn1	none
O=C(COc1ccc(F)cc1)N1[C@H]2CC[C@@H]1c1cnc(-c3ccccc3)nc1C2	HEK293 tox inconclusive (no result: hNpr1 antagonist, FLuc inh)
COc1cc2c(cc1OCC1CC1)NC(=O)C21CCN(c2cnccn2)CC1	HEK293 tox inconclusive
COc1cc2c(cc1OCC1CC1)NC(=O)C21CCN(c2nc(C)cc(C)n2)CC1	NIH3T3 tox inconclusive, HEK293 tox inconclusive
O=C(Cc1ccc(F)cc1F)N1CCN(Cc2ccccc2)CC(O)C1 (stereo not given)	HEK293 tox inconclusive
COc1cc2c(cc1OC1CCCC1)NC(=O)C21CCN(C(=O)c2cccc(O)c2)CC1	NIH3T3 tox inconclusive, HEK293 tox 79µM
Cc1nc(-c2ccc(F)cc2)cc([C@H]2CN3CC[C@H]2C[C@@H]3CNC(=O)Nc2cccc(C#N)c2)n1	NIH3T3 tox 22µM, HEK293 tox inconclusive
Cc1nc(-c2ccc(C(F)(F)F)cc2)cc([C@H]2CN3CC[C@H]2C[C@@H]3CNC(=O)C(C)(C)C)n1	NIH3T3 tox 20µM, HEK293 tox 40µM
Cc1nc(-c2ccccc2Br)cc([C@H]2CN3CC[C@H]2C[C@@H]3CNC(=O)Nc2cccc(C#N)c2)n1	NIH3T3 tox 28µM, HEK293 tox 22µM
C=C[C@H]1CN2CC[C@H]1C[C@@H]2CNC(=O)Nc1ccc(OC(F)(F)F)cc1	NIH3T3 tox inconclusive
CN(C[C@H]1CN2CC[C@H]1C[C@@H]2CNC(=O)c1ccc(C(F)(F)F)cc1)c1ccccc1	hNpr1 antagonist inconclusive, NIH3T3 tox 45µM, HEK293 tox 28µM
COc1cc2c(cc1OC1CCCC1)NC(=O)C21CCN(Cc2cccc(O)c2)CC1	NIH3T3 tox 25.1µM, HEK293 tox 89.1µM
O=C(c1ccc(F)cc1)N1C[C@@H]2C[C@H](C1)c1c(-c3cc4ccccc4s3)ccc(=O)n1C2	none
CCC(CC)c1cc([C@H]2CN3CC[C@H]2C[C@@H]3CNC2CCN(C)CC2)nc(-c2ccncc2)n1	NIH3T3 tox 18µM, HEK293 tox 14µM
